# This is a sample that favours compounds with a hit; in the whole collection about 3.1% have one here.
# PNC assembly inh: High Content Assay for Compounds that inhibit the Assembly of the Perinucleolar Compartment; PC3M PTB-GFP, PNC prevalence imaging, 16 h; active compounds read low; activity change (PNC), negative = inhibition, % at 10 µM; 140,000 tested, 3.1% active; AID 2417, 2010;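 active = readout at or below -70, meaning at least 70% loss of cells showing the perinucleolar compartment, a nuclear body marking cancer cells; inconclusive = readout between -30 and a set limit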;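 note: plate controls were DMSO wells for no effect and camptothecin positive control wells for full effect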
#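 Compounds are pinned in duplicate onto adhered PC3M cells stably expressing GFP-tagged PTB and incubated 16 h at 37 C. Cells are then fixed, nuclei stained with Hoechst, and PNC-positive cells counted.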
# 15-hLO-2 inh: qHTS Assay for Inhibitors of 15-hLO-2 (15-human lipoxygenase 2); Polyunsaturated fatty acid lipoxygenase ALOX15B (Homo sapiens), O15296; purified 15hLO-2, xylenol orange hydroperoxide absorbance; Potency, µM (titrated, usually from 57.1 µM), without a hit: top-dose activity change, negative = inhibition, actives largely listed as inhibitors; 110,000 tested, 0.56% active; note: potency is the fitted concentration of half-maximal effect; nearly all actives have a fitted effect of over 60% in size
# Target sequence (O15296 whole entry, looked up): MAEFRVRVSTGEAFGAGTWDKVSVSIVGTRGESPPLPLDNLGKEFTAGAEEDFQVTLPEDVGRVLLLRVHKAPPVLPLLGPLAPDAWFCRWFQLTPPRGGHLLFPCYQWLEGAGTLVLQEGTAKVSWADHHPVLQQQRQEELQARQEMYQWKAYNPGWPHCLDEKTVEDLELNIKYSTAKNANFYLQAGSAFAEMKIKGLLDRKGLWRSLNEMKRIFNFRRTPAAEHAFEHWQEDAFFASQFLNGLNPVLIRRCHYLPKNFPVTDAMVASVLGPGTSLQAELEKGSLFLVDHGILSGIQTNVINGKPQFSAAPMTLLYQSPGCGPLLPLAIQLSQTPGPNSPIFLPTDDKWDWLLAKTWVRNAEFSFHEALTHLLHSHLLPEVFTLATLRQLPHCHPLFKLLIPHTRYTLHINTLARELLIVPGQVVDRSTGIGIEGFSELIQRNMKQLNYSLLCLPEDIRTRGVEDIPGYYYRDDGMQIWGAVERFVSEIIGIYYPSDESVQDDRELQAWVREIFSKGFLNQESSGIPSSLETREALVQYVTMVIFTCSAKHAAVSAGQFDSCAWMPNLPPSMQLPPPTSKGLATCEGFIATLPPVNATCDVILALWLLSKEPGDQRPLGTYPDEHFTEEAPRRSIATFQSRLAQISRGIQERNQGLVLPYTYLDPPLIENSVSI
#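 Screening format was qHTS against 50 nM purified 15hLO-2 in Hepes pH 7.5 with detergent. Activity follows hydroperoxide formation from 45 uM arachidonic acid, measured as 573:405 nm absorbance ratio of the ferric-xylenol orange complex.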
# 12-hLO inh: qHTS Assay for Inhibitors of 12-hLO (12-human lipoxygenase) | Polyunsaturated fatty acid lipoxygenase ALOX12 (Homo sapiens), P18054 | purified 12-hLO, xylenol orange hydroperoxide absorbance | Potency, µM (top dose mostly 57.1 µM), without a hit: at the highest dose activity change, negative = inhibition, most hits filed as inhibitors | 150,000 tested, 0.12% active | AID 1452, 2008; note: potency is the fitted concentration of half-maximal effect; nearly all actives have a fitted effect of over 55% in size
#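 Hydroperoxide output read as Fe(III)-xylenol orange absorbance, 573-to-405 nm ratio, after 30 min reaction with 40 uM arachidonic acid. Enzyme: 150 nM purified human 12hLO, 15 min compound preincubation; 25 mM Hepes pH 7.0, room temperature.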
# * = called active by the depositor; u = inconclusive; x = no result shown; [ ] = remark or other dose. Unless noted, calls come from the whole dose curve; as a rule, active = well fitted curve in the direction sought with a large enough effect; inconclusive = small, poorly fitted or top-dose-only effect, or another doubt; inactive = no such curve, though single readings can be large; an effect the other way counts as inactive or inconclusive. Unless noted, % is set by controls: 0 for no effect and ±100 for the full control effect.
SMILES,PNC assembly inh,15-hLO-2 inh,12-hLO inh
Cn1c(=O)c2c(nc(Cc3ccccc3)n2CC(=O)O)n(C)c1=O,x,0%[11.4 µM],4%[11.4 µM]
COc1ccc(NC(=O)Cc2ccccc2)cc1,334,x,-2%
CCCn1c(NCc2ccc3c(c2)OCO3)nc2ccccc21,9,29%,-27%
O=C1/C(=C\c2ccco2)SC(=S)N1c1ccccc1,-5,x,-26%
COC(=O)c1sccc1NC(=O)c1ccncc1,21,-11%,-1%
CCCC[C@H]1C[C@@H]1[C@@H]1N(P(=O)(c2ccccc2)c2ccccc2)[C@](CO)(c2ccccc2)CC12CC2,x,26%,-12%
O=C(O/N=C(\c1ccccc1)c1ccccn1)c1ccc(Cl)c(Cl)c1,-107*,14%,3%
C=CCCCCCCCCCCC/C=C/C(O)COC(C)=O (centres undefined),x,1%,-11%
CCc1c(C(=O)Nc2cc(C)ccc2OC)[nH]c(C)c1C(C)=O,-94*,3%,0%
CC(NC(=O)CCCN1C(=O)c2ccccc2C1=O)c1ccc2c(c1)CCCC2 (centres undefined),u,-24%,-2%
CCC(C)n1c(SCc2ccc([N+](=O)[O-])cc2)nc2ccsc2c1=O (centres undefined),-119*,x,-6%
CC1(COc2ccc(C[C@H]3SC(=O)NC3=O)cc2)CCCCC1,x,-3%,1%
CCCn1c(C)nc2c(NC3CCN(Cc4ccccc4)C3)nc(C)nc21 (centres undefined),x,22%,1%
O=C(CSc1nc(O)c(C2CCCCC2)c(=O)[nH]1)Nc1ccc(Cl)cc1,-112*,-18%,u
C/C(Cl)=C/Cn1c(N2CCCC2)nc2c1c(=O)n(C)c(=O)n2C,-11,-7%,-3%
CCC(=O)NCCNc1ccc([N+](=O)[O-])cn1,-81*,x,-3%
Cc1noc(C)c1C(=O)N1CCC[C@@]2(CCN(C(=O)Nc3ccccc3)C2)C1,x,11%,3%
CC[C@](N)(CCC(=O)O)C(=O)O,x,22%,-4%
Cc1nc2ccc(S(=O)(=O)NCC(=O)N3CCc4ccccc4C3)cc2s1,-97*,-1%,1%
COC(=O)c1ccc(CN2[C@@H]3C[C@@H](O)CC[C@@H]3C[C@H]2C(=O)OC)cc1,x,-11%,9%
Cc1c(-c2ccc(O)cc2)nn(-c2ccc(O)cc2)c1-c1ccc(OCCN2CCCCC2)cc1,x,54%,-3%
c1ccc(-c2nnnc3ccccc23)cc1,u,x,0%
COC(=O)[C@H]1C[C@@H]2CC[C@@H](O)C[C@@H]2N1Cc1c(F)cccc1Cl,x,-9%,-2%
O=C(Nc1nc(-c2ccccc2)cs1)c1cccc([N+](=O)[O-])c1,21,33%,-25%
COc1ccccc1N1CCN(C(=O)c2oc3ccc(Br)cc3c2C)CC1,-95*,x,0%
SMILES,PNC assembly inh,15-hLO-2 inh,12-hLO inh
C[C@@H]1C[C@H](OC(=O)[C@@H](O)c2ccccc2)CC(C)(C)N1C,x,1%[25.6 µM],-1%[25.6 µM]
Cn1c(N)c(C(=O)COC(=O)c2ccnc3ccccc23)c(=O)n(C)c1=O,-85*,-5%,-9%
S=C=Nc1cccc(NC(=S)NCCCCNC(=S)Nc2cccc(N=C=S)c2)c1,x,u,-21%
COc1ccc(C(=O)Nc2ccc3[nH]c(-c4cccc(OC)c4)cc(=O)c3c2)cc1,-119*,-3%[0.0915 µM],-2%[0.00818 µM]
COC(=O)C1=C(C)N=C2SCCC(=O)N2C1c1ccc(OC(=O)c2ccco2)cc1 (centres undefined),57,x,1%
O=C(COc1ccc(S(=O)(=O)N2CCCC2)cc1)NCc1ccco1,-29,-2%,0%
NCCC(=O)N[C@@H](Cc1cnc[nH]1)C(=O)O,x,5%,0%
COc1ccc(CNc2oc(-c3ccccc3)nc2C#N)cc1,25,-5%,-11%
CNc1ccc(Br)cc(C(=O)/C=C/c2ccc(OC)cc2)c1=O,-109*,x,-17%
Clc1ccc2nnnc(-c3ccccc3)c2c1,-98*,x,-4%
CS(=O)(=O)N1CCC2(CCCN(Cc3ccc(C#N)cc3)C2)CC1,x,2%,7%
O=C(OCc1cc2ccccc2[nH]c1=O)c1ccncc1,-100*,x,1%
COc1ccc(OCc2cccc(C(=O)Nn3cc([N+](=O)[O-])cn3)c2)cc1,-99*,x,-3%
N#CC1=C(N)Oc2cc3ccccc3cc2C1c1cccnc1 (centres undefined),-90*,3%,-20%
COc1cc(-c2noc(CCCC(=O)NCc3ccco3)n2)cc(OC)c1OC,-100*,x,-2%
O=C(O)c1c[nH]c2cc(OCc3ccccc3)ccc2c1=O,x,2%[11.4 µM],-11%[11.4 µM]
CS(=O)(=O)N1CCC2(CC1)CN(c1ccc(-c3ccccc3)cc1)C2,x,-11%,-3%
CCCCC(=O)N(Cc1ccc(-c2ccccc2-c2nn[nH]n2)cc1)C(C(=O)O)C(C)C (centres undefined),x,-3%,6%
C[C@H]1Cc2c(-c3ccccc3)nc3c(c2CO1)CN(C(=O)c1cc(I)ccc1F)CC3,x,x,1%[11.4 µM]
COc1ccc(OCCN(C)Cc2ccccc2)cc1,-4,6%,11%
COC(=O)c1ccc(C(/C=C/[C@@H](C)C(=O)NCc2cc(C)n(C)n2)NC(=O)OCc2ccccc2)cc1 (some centres undefined),x,-2%,1%
O=C1NC(=O)c2cc([N+](=O)[O-])ccc21,x,-7%,-1%
CCc1cc2c(=O)c(-c3nc4ccccc4n3C)c(C)oc2c(CN2CCN(C)CC2)c1O,-17,x,9%
CN(C)c1ccc(/C=C2\CCC/C(=C\c3ccccc3)C2=O)cc1,-24,x,-2%
CNC1=C(Cl)C(=O)c2ccncc2C1=O,x,-17%,-8%
SMILES,PNC assembly inh,15-hLO-2 inh,12-hLO inh
Cc1ccccc1NC(=S)NC(NC(=O)c1ccco1)C(Cl)(Cl)Cl (centres undefined),-120*,x,-17%
CCOC(=O)N1CCC(N2CC34C=CC(O3)C(C(=O)O)C4C2=O)CC1 (centres undefined),-108*,1%,-4%
COc1cccc(-n2cnnn2)c1,10,-4%,-6%
Cc1cc(O)c(C(C)C)cc1Cl,x,-8%[0.0915 µM],-3%[0.00818 µM]
CC1CCCCN1S(=O)(=O)c1ccc(S(=O)(=O)N(Cc2ccccc2)Cc2ccco2)cc1 (centres undefined),-100*,x,5%
Cn1c(N)c(C(=O)COC(=O)CCCc2c[nH]c3ccccc23)c(=O)n(C)c1=O,-80*,1%,-7%
Cc1cc2c(ncn2C)c(NS(=O)(=O)c2cc(Cl)ccc2Cl)c1C,u,7%[11.4 µM],-3%
CCOC(=O)c1c(NC(=O)COC)sc2c1CCCC2,-84*,-1%,-1%
COc1ccccc1OCCNC(=O)c1cc(SC)ccc1Cl,-113*,x,-3%
CCCc1cc(OC)c2c(c1)OCO2,x,u,-1%
